EPAC2 antag – qHTS for Antagonist of cAMP-regulated guanine nucleotide exchange factor 2 (EPAC2): primary screen; Rap guanine nucleotide exchange factor 4 (Homo sapiens), Q8WZA2; Potency, µM (top dose mostly 114 µM), most hits filed as inhibitors; AID 720708, 2013; EPAC2 GEF exchange of Rap1B-BODIPY-GDP, fluorescence; 0.18% of 360,000 active; note: nearly all actives have a fitted effect of over 45% in size
EPAC2 ag – qHTS for Agonist of cAMP-regulated guanine nucleotide exchange factor 4 (EPAC2): primary screen | 0.079% of 360,000 active | Rap guanine nucleotide exchange factor 4 (Homo sapiens), Q8WZA2 | Potency, µM (titrated, usually from 154 µM), most hits filed as activators | EPAC2 activation, biochemical qHTS; response scale: 100% = 6.5 mM cAMP response; note: nearly all actives have a fitted effect of over 50% in size
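Each well held 100 nM EPAC2, 250 nM RAP1B-BODIPY-GDP and 50 uM GDP. Fluorescence, read at 5-min intervals to 30 min, was referenced to a 6.5 mM cAMP positive control.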
USP1 inh – Inhibitors of USP1/UAF1: Primary Screen; recombinant USP1/UAF1, Ub-Rhodamine cleavage fluorescence; Potency, µM (highest dose often 57.1 µM), usual class: inhibitors; 0.23% of 390,000 active; AID 743255, 2014; note: nearly all actives have a fitted effect of over 60% in size
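Step one: compound is pinned into 1nM USP1/UAF1 in HEPES pH 7.8 buffer with TCEP. Step two: 15 min room-temperature incubation. Step three: Ub-Rho (150nM final) starts cleavage, tracked by fluorescence over six one-minute reads.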
EPAC1 antagonist – qHTS for Antagonist of cAMP-regulated guanine nucleotide exchange factor 3 (EPAC1): primary screen | Rap guanine nucleotide exchange factor 3 (Homo sapiens), O95398 | EPAC1 GEF assay, Rap1b-BODIPY-GDP exchange fluorescence | Potency, µM (doses to about 115 µM), actives largely listed as inhibitors | 0.14% of 360,000 active; note: nearly all actives have a fitted effect of over 50% in size
Target sequence (O95398 whole entry, looked up): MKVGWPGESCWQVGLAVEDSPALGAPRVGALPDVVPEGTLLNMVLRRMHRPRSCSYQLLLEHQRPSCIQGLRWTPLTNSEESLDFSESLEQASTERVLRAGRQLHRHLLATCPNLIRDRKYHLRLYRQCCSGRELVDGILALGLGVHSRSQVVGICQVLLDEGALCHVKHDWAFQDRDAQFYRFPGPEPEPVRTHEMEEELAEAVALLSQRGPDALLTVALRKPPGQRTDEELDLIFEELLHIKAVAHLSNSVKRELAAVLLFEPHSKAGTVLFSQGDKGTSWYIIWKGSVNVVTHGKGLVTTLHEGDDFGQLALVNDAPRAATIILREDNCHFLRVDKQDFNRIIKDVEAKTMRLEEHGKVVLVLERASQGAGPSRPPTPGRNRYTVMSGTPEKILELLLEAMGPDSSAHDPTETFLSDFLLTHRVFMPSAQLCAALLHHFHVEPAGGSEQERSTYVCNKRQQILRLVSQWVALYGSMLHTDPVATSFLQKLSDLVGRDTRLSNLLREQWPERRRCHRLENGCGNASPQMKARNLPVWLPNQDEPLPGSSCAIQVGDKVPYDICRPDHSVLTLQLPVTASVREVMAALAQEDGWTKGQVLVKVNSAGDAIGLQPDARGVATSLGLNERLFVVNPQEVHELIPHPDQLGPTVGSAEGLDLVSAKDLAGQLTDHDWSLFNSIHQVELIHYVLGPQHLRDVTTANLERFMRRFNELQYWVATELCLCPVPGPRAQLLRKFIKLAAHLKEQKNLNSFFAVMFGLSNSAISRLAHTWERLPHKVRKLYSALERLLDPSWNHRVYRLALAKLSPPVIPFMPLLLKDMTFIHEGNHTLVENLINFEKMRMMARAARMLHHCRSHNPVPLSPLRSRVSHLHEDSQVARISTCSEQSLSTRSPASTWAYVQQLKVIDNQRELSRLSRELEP
EPAC1 ag – qHTS for Agonist of cAMP-regulated guanine nucleotide exchange factor 3 (EPAC1): primary screen; Rap guanine nucleotide exchange factor 3 (Homo sapiens), O95398; EPAC1 agonist qHTS, biochemical assay; response scale: 100% = response to 6.5 mM cAMP; Potency, µM (doses to about 154 µM), usual class: activators; 0.073% of 360,000 active; AID 720707, 2013; note: nearly all actives have a fitted effect of over 60% in size
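Normalized to 6.5 mM cAMP, activity reflects EPAC1-catalysed release of BODIPY-GDP from Rap1B, followed kinetically over 30 min at 480 nm excitation, 540 nm emission. Reaction contained 100 nM EPAC1, 250 nM Rap1B-BODIPY-GDP, 50 uM GDP.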
BRCA1 expr act – qHTS Assay to Identify Small Molecule Activators of BRCA1 Expression; MCF7-BRCA1-FFLuc reporter, luminescence, 48 h; response scale: scaled: vehicle 0%, 10 µM genistein 100%; 1.1% of 380,000 active; Potency, µM (doses to about 46.1 µM), hits mostly activators; note: nearly all actives have a fitted effect of over 80% in size
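Activators of BRCA1 expression were detected as increased firefly luciferase luminescence in engineered MCF7 cells after 48 h compound incubation. Signals were scaled to genistein 10 microM as full activation.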
Of the large screens only hits and unclear results are named; the others gave an inactive call; ! = not active in a repeat. This is a sample that favours compounds with a hit; in the whole collection about 1.4% have one here. Calls come from the whole dose curve; as a rule, active = well fitted curve in the direction sought with a large enough effect; inconclusive = small, poorly fitted or top-dose-only effect, or another doubt; inactive = no such curve, though single readings can be large; an effect the other way counts as inactive or inconclusive.

Cc1ccc(Cn2c(CCNc3nc(-c4ccc(Cl)c([N+](=O)[O-])c4)cs3)nc3cc(C(=O)NCCCO)ccc32)cc1	none
O=C1c2ccccc2C(c2nnnn2Cc2ccccc2)N1CCc1c[nH]c2ccccc12 (stereo not given)	EPAC2 antag 75µM (no result: USP1 inh)
O=C(NC1(O)C(=O)c2ccccc2C1=O)c1ccc(C(F)(F)F)cc1	EPAC2 antag inconclusive, USP1 inh 16µM, EPAC1 antagonist 35µM
CN(C)Cc1c(O)ccc2cc(-c3nc4ccccc4n3C)c(=O)oc12	BRCA1 expr act 12.6µM
Clc1ccc(-c2nnc(-c3ccco3)o2)cc1	BRCA1 expr act 5.6µM
C=CCn1c(NS(=O)(=O)c2ccccc2)c(S(=O)(=O)c2ccc(C)cc2)c2nc3ccccc3nc21	EPAC2 antag inconclusive, USP1 inh 28.2µM, EPAC1 antagonist inconclusive
COc1ccc(-c2cn3cccnc3n2)cc1Br	BRCA1 expr act 11.2µM
COc1cccc2cc(-c3ccccc3)c(=O)oc12	BRCA1 expr act 2.5µM
O=Cc1cc(N=Nc2ccc(S(=O)(=O)O)cc2)ccc1O	none
COc1ccccc1N1CCN(/N=C/C(Cl)=C/c2ccccc2)CC1	BRCA1 expr act 4µM
CCc1ccc(-c2nnn(CCC#N)n2)cc1	BRCA1 expr act 13µM
NC(=O)c1ncn([C@@H]2O[C@H](CNC(=O)[C@H](N)CSCc3ccccc3)[C@@H](O)[C@H]2O)n1	USP1 inh inconclusive
COc1cc(SC)ccc1C(=O)Nc1ccc(C)cc1	none
CCC1CCCCN1C(=O)CSc1nnc(-c2ccco2)o1 (stereo not given)	BRCA1 expr act 3.16µM
CN(Cc1ccccc1)c1ccc(/C=C/c2sc3ccccc3[n+]2C)cc1	none (no result: EPAC2 antag, EPAC2 ag, USP1 inh, EPAC1 antagonist, EPAC1 ag)
O=C(CN1CCN(Cc2ccccc2Cl)C1=O)NC1CCCCCC1	BRCA1 expr act 11.2µM
Cc1cccc(C(=O)OC2CCOC2=O)c1C (stereo not given)	none
O=[N+]([O-])c1cccc(/C=N/N2CCN(Cc3ccccc3)CC2)c1	BRCA1 expr act 13µM
CCC1CCCCN1C(=O)CSc1nnc(-c2ccc(Cl)cc2)o1 (stereo not given)	none
O=C(CSc1ncccn1)Nc1ccc2[nH]c(=O)[nH]c2c1	none
CCOC(=O)C=C(OC(=O)c1ccc(OC)cc1)c1ccccc1	none
Cc1ccc(S(=O)(=O)NN2C(=O)/C(=C/c3cccc(F)c3)SC2=S)cc1	EPAC2 antag 32µM, EPAC1 antagonist inconclusive
Cc1ccc(NC(=O)CCc2c(C)nn(-c3ccc(N4CCCCC4)nn3)c2C)cc1F	EPAC1 antagonist inconclusive, BRCA1 expr act 3.2µM
CC1(c2nnc(-c3cccc(Cl)c3)o2)CC(c2ccc(F)cc2)=NO1 (stereo not given)	BRCA1 expr act 11µM
CCOC(=O)c1ccc(-c2ccc(/C=N/NC(=O)Cc3nnc(N)s3)o2)cc1	BRCA1 expr act 2.2µM
CC(C)CCNC(=O)N1CCN(S(=O)(=O)c2ccc3c(ccn3C)c2)CC1	none (no result: EPAC2 antag, EPAC2 ag, EPAC1 antagonist, EPAC1 ag)
CCc1nc2ccc(C(=O)N(CC)CC(=O)Nc3c(F)cccc3F)cc2nc1CC	none
COc1ccc(C(=O)COC(=O)c2cccs2)cc1	BRCA1 expr act 12.6µM
O=C(COC(=O)c1ccc(Cl)nc1)NCCc1ccc(F)cc1	none
CC(C)OC(=O)c1ccc(NC(=O)C2C3CC4OC(=O)C2C4C3)cc1 (stereo not given)	BRCA1 expr act 7.1µM
Cc1ccc(CONC(=O)c2cccc(C)c2)cc1	BRCA1 expr act 8.9µM
COc1cc(CCC(C)=O)ccc1OC(=O)c1c(F)cccc1Cl	BRCA1 expr act 8.9µM
O=C(Nc1ccccc1)c1ccc(Br)o1	USP1 inh inconclusive
COc1ccc2cc(C(=O)NCCc3ccccc3)[nH]c2c1	BRCA1 expr act 4.5µM
Cc1ccc(/C=N/NC(=O)Nc2ccccc2)o1	BRCA1 expr act 13µM
CC(C)Sc1nnc(-c2c[nH]c3ccccc23)n1C	BRCA1 expr act 7.08µM
O=c1ccccn1CCOc1ccccc1Cl	BRCA1 expr act 13µM
O=S(=O)(Nc1c(S(=O)(=O)c2ccccc2)c2nc3ccccc3nc2n1C1CCCCC1)c1ccccc1	EPAC2 antag inconclusive, USP1 inh 3.16µM, EPAC1 antagonist 39.8µM
COc1ccc(N2CCN(c3nc4ccc(C)cc4n4nnnc34)CC2)cc1	none (no result: EPAC2 antag, EPAC2 ag, EPAC1 antagonist, EPAC1 ag, BRCA1 expr act)
CC(Sc1ccc2c(c1)OCCO2)C(=O)Nc1ccc2c(c1)OCO2 (stereo not given)	none
COc1cc(/C=C2\SC(=S)N(NS(=O)(=O)c3ccc(C)cc3)C2=O)ccc1O	EPAC2 antag inconclusive, EPAC1 antagonist inconclusive
NC(=O)c1cc(S(=O)(=O)N2CCN(c3ccc(F)cc3)CC2)cs1	none (no result: EPAC2 antag, EPAC2 ag, EPAC1 antagonist, EPAC1 ag)
CCC(=O)NC1=C(Cl)C(=O)C(NC(=O)CC)=C(Cl)C1=O	USP1 inh 32µM, EPAC1 antagonist inconclusive
COc1cc2nc(N3CCOCC3)nc(NC3CCN(C)CC3)c2cc1OC	none (no result: EPAC2 antag, EPAC2 ag, USP1 inh, EPAC1 antagonist, EPAC1 ag)
CC(=O)Nc1cccc(OCCCOc2ccc([N+](=O)[O-])cc2)c1	none
Cc1ccc(C)c(CC(=O)N2CCCCC2c2cc(C(=O)Nc3cccc(C#N)c3)no2)c1 (stereo not given)	none (no result: USP1 inh)
CC(C)(C)OC(=O)N1CCC(C(=O)Nc2cccc(C(=O)NCCCc3ccccc3)c2)CC1	USP1 inh inconclusive
Brc1ccccc1-n1nnc(-c2nccs2)n1	EPAC2 antag inconclusive, EPAC1 antagonist inconclusive, BRCA1 expr act 4.5µM
O=C(CN1C(=O)CSc2ccc(S(=O)(=O)N3CCCC3)cc21)NCc1ccc(F)cc1Cl	none (no result: EPAC2 antag, EPAC2 ag, EPAC1 antagonist, EPAC1 ag)
Cc1nc2c(nc1C)C(=O)c1ccccc1C2=O	USP1 inh inconclusive
O=C1c2cccc3c(N4CCCCC4)ccc(c23)C(=O)N1CCO	USP1 inh inconclusive, BRCA1 expr act inconclusive
CCN(CC(=O)Nc1ccccc1C(F)(F)F)C(=O)CCOc1ccccc1C	EPAC1 ag 45µM
COc1ccc(/C(N)=N/OC(=O)Cc2cccs2)cc1	BRCA1 expr act 8.91µM
COc1ccc(Cl)cc1C(=O)NC1=NCCS1	none
CC(=O)Nc1cccc(OCc2ccc([N+](=O)[O-])cc2)c1	BRCA1 expr act 11µM
O=C(NN=Cc1c(O)ccc2ccccc12)c1ccc2c(c1)OCO2	none
